TEAD-YAP inh: TEAD-YAP interaction inhibition, primary screen, TEAD-YAP interaction inhibitor project, luminescence, HEK-TIYL cells. TEAD-Gal4/YAP UAS-luciferase luminescence. AID 1259422, 2018. inhibition, % at 9.12 µM. 640,000 compounds, 1.4% hits; in the data active = inhibition above about 32%;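 note: 0% = median of test compound wells and 100% = reference inhibitor wells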
GPR151 activ: activators of human GPR151, primary screen, cell-based, PathHunter beta-arrestin, luminescence. PathHunter beta-arrestin GPR151 cells. activation, % at 11.2 µM. 650,000 compounds, 1% hits. AID 1508602, 2020; in the data active = activation above about 4.9%;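 note: 0% = median of compound wells and 100% = cells with positive control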
Target sequence (Q8TDV0 whole entry, looked up): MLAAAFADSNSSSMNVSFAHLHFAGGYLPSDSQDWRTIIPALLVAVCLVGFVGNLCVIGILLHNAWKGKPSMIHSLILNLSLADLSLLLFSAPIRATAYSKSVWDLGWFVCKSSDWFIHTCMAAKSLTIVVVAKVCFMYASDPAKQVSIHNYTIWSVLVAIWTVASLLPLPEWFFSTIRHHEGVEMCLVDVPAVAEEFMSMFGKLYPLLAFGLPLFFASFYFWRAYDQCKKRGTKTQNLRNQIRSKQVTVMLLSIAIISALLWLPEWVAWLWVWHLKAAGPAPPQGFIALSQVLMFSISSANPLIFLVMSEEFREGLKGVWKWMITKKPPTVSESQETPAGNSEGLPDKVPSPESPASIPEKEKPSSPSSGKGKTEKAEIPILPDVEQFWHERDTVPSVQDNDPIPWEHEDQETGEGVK
FBW7 activator: FBW7 E3 ligase activators, primary screen, biochemical, AlphaScreen, human | normalized activity (activation), % at 26.1 µM | AlphaScreen FBW7–phospho-cyclin E peptide binding, activator screen | 650,000 compounds, 0.13% hits | F-box/WD repeat-containing protein 7 (Homo sapiens), Q969H0; in the data active = normalized activity above about 1.9%;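 note: purified mutant Fbw7 with reduced substrate affinity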
MITF primary: MITF inhibitors, primary screen, biochemical, AlphaScreen, human. AlphaScreen MITF homodimerization, bead proximity signal. inhibition, % at 2.6 µM. Microphthalmia-associated transcription factor (Homo sapiens), O75030. 650,000 compounds, 0.91% hits; in the data active = inhibition above about 50%;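 note: 0% = vehicle wells with protein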
Starred values were filed as active, the others as inactive. Sampled rows, rich in hits. Any-hit rate of the full collection: about 3.5%.

SMILES	TEAD-YAP inh	GPR151 activ	FBW7 activator	MITF primary
COc1cc(Nc2nc3ccc(C)cc3n3cnnc23)cc(OC)c1OC	34*	1	0	20
COc1ccc(S(=O)(=O)Nc2cccc(-c3ccc4nncn4n3)c2)cc1F	45*	0	1	15
COc1ccccc1-c1cc(C(=O)Nc2cc(C)nn2-c2ccccc2)no1	34*	-1	0	4
Cc1ccc(C2C(C#N)=C(N)Oc3c2ccc2cccnc32)cc1 (stereo unspecified)	37*	2	0	0
COc1ccc(-c2nc3ccccc3o2)cc1N	19	-6	0	0
CCCNc1nc(NCCCN2CCCC2=O)nc2c1ncn2-c1ccsc1	48*	-1	0	8
O=C(NCCCc1ccccc1)c1cc([N+](=O)[O-])ccc1Cl	53*	0	1	7
c1ccc2ncc(-c3ccc4c(c3)COC3(CCNCC3)O4)cc2c1	64*	-1	0	17
Cc1ccc2nc(-c3cccc(-c4nc5ccc(C)cc5o4)c3)oc2c1	-46	0	0	-11
CCOC(=O)c1c(C)[nH]c(C(=O)CSc2nnnn2-c2ccc(Cl)cc2)c1C	-4	-2	0	-2
CC(=O)c1oc2ccc3c(C)cc(=O)oc3c2c1-c1ccccc1	-3	1	0	1
Cc1sc(NC(=O)c2ccc3c(c2)OCO3)c(C(N)=O)c1-c1ccccc1	90*	0	0	-2
CC(C)[C@H](NC(=O)c1ccccc1)C(=O)NCc1cccc(Cl)c1	2	-1	0	-9
CCC(=O)NC(c1ccccc1OC)c1ccc2cccnc2c1O (stereo unspecified)	44*	1	-2	43
CCOc1ccc(NS(=O)(=O)c2cccc(C(=O)O)c2)cc1Br	9	-1	0	0
CCc1ccc2oc(-c3ccc(NC(=O)c4ccc5c(c4)OCCO5)cc3)nc2c1	39*	0	1	-3
O=C(Nc1cc([N+](=O)[O-])ccc1F)c1ccccc1	16	-1	0	10
CCCNc1nc(-c2ccc(C(N)=O)cc2)nc2c1ncn2-c1ccsc1	52*	-1	0	7
Cc1ccc(CCNC(=O)c2cc3c(s2)CS(=O)(=O)C3)cc1	0	0	0	5
CC(=O)c1ccc(N=c2scc(C)n2C2CCCC2)cc1	-22	0	0	0
C=CCNc1cc(-c2cc(Cl)cc(Cl)c2)ncn1	-23	1	0	14
O=C(O)/C=C\C(=O)Nc1ccc(Br)cc1	5	1	0	4
CCOc1c(Br)cc(C(=O)NN)cc1OC	52*	1	0	-1
CCC1=NN(C(=O)c2ccccc2O)C(O)(c2ccccc2)C1 (stereo unspecified)	46*	-1	0	1
c1ccc2sc(N3CCN(C4CCCCC4)CC3)nc2c1	69*	0	0	7
SMILES	TEAD-YAP inh	GPR151 activ	FBW7 activator	MITF primary
CCC(=O)Nc1ccc2oc(-c3ccccc3F)nc2c1	39*	-2	0	7
COC(=O)c1ccc(CSc2nc(C)cc(=O)[nH]2)cc1	4	-1	0	-9
Cc1ccc(-c2nnc(Nc3ccc(OC(F)(F)F)cc3)c3ccccc23)cc1S(=O)(=O)NCc1ccccn1	-2	0	0	-4
O=C(N/N=C\c1ccc(O)cc1O)c1cncc(Br)c1	31	1	0	79*
COc1ccc(C2CCN(S(=O)(=O)Cc3ccccc3)C2)cc1 (stereo unspecified)	1	3	0	2
CC(=O)NC1=NN(C(C)=O)C(C)(c2ccccc2)S1 (stereo unspecified)	61*	-1	0	-4
CCC(C)NC(=O)c1c(O)nc2cc(C)ccn2c1=O (stereo unspecified)	-8	1	1	3
CCOc1ccc(CN2CCN(S(=O)(=O)CC)CC2)cc1	0	0	0	42
C=CCn1c(NCCc2ccccc2)nc2c1c(=O)n(C)c(=O)n2C	37*	1	0	-18
CN1CCN(c2ccc(-c3nc4ccc(C(N)=O)cc4s3)cc2)CC1	44*	0	0	-1
COc1ccc(-c2nc3ccccc3c(=O)n2NCc2ccc(O)cc2)cc1OC	40*	1	0	18
COc1ccc(Cl)cc1NS(=O)(=O)c1ccc(C)cc1OC	52*	0	0	-7
CN1C(=O)C(C)(C)c2cc(S(=O)(=O)N(C)CC(=O)NC3CCCCCC3)ccc21	16	-1	0	7
COc1cccc(NC(=O)NCc2nc(-c3cccnc3)n[nH]2)c1	15	1	0	4
CC(=O)NC(CC(C)C)c1nnc2n1CCN(CC(C)(C)C)CC2 (stereo unspecified)	-33	1	1	2
CCOC(=O)C1=C(N)OC2=C(C(=O)CC(c3ccccc3)C2)C1c1ccc([N+](=O)[O-])cc1 (stereo unspecified)	8	0	0	-8
O=C(/C=C/c1ccc(Br)cc1)N1CCOCC1	-25	3	0	7
CC(C)(Oc1ccc(Cl)cc1)C(=O)Nc1ncc([N+](=O)[O-])s1	36*	1	0	10
COc1ccc2c(c1)c1ncn(C)c(=O)c1n2Cc1ccccc1	3	1	0	17
CS/C(=C\[N+](=O)[O-])Nc1ccc(C(C)C)cc1	54*	0	0	-16
COc1cc(C2C3=C(CC(C)(C)CC3=O)Nc3c2ccc2ccccc32)cc(Br)c1O (stereo unspecified)	60*	1	0	-3
CCOc1ccc(N(C(C)C(=O)Nc2ccccc2OCC)S(C)(=O)=O)cc1 (stereo unspecified)	54*	0	0	9
CCOC(=O)c1nnn(CC(=O)Nc2ccc(C(C)=O)cc2)c1C(=O)OCC	8	-1	0	-12
COc1cc(/C=C2\C(=O)ON=C2C)cc(Br)c1O	4	0	0	81*
COc1cccc(/C=N/NC(=O)c2ccc(NC(=O)c3ccc(F)cc3)cc2)c1O	97*	0	0	4
Cc1ccc(NC(=O)CSc2nc(-c3cccs3)cc(-c3ccccc3)c2C#N)c(C)c1	15	0	0	2
CCOc1ccc2nc(N3CCCC(C(=O)Nc4ccc(NC(C)=O)cc4)C3)sc2c1 (stereo unspecified)	-36	0	0	-8
Cc1nc(NCCCN2CCOCC2)c2c3c(sc2n1)CCC3	9	0	0	9
Cn1c2ccccc2n2cc(-c3ccccc3)nc12	29	-1	1	13
